High-throughput results (PubChem BioAssay)
Compounds with a hit are over-represented: about 19% of the library has one in this group of screens.
Pf growth 96h – inhibits malaria parasite growth, 96 h. P. falciparum luciferase reporter growth, 96 h. Potency, µM (series often up to 28.7 µM), for the others: top-dose activity change, negative = inhibition, actives largely listed as inhibitors. 6.9% of 320,000 active. AID 504834; also: potency is read from the fitted curve at half-maximal effect; % is scaled to controls: 0 for no effect and ±100 for the full control effect
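P. falciparum expressing integrated firefly luciferase, in erythrocytes at 2% hematocrit, 0.05% parasitemia, incubated with compounds 96 h at 37 C, 5% CO2. Growth inhibition read as loss of luminescence; two-generation exposure targets delayed-death apicoplast inhibitors.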
Marburg entry inh – Marburg virus entry inhibition. 1.8% of 300,000 active. Potency, µM (top dose mostly 37.8 µM), for inactives: top-dose activity change, negative = inhibition, actives largely listed as inhibitors. Marburg virus pseudotyped entry inhibition, cell reporter; calls by dose curve; tested in HEK293 cells; also: potency is read from the fitted curve at half-maximal effect; % is scaled to controls: 0 for no effect and ±100 for the full control effect
Pf growth 48h – inhibits P. falciparum growth in the first generation, 48 h; P. falciparum luciferase growth in erythrocytes, 48 h; Potency, µM (top dose mostly 28.7 µM), inactives show at the top dose activity change, negative = inhibition, usual class: inhibitors; 5.9% of 310,000 active; also: potency is read from the fitted curve at half-maximal effect; % is scaled to controls: 0 for no effect and ±100 for the full control effect
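Cell-based growth assay: transgenic P. falciparum expressing firefly luciferase, cultured in red cells within RPMI 1640 containing 0.5% w/v Albumax, 24 mM bicarbonate and gentamycin. A drop in luciferase activity indicates inhibition.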
LASV entry inh – Lassa virus entry inhibition | Lassa virus pseudotype entry inhibition, cell reporter | Potency, µM (highest dose often 37.9 µM), for the others: at the highest dose activity change, negative = inhibition, most hits filed as inhibitors | 1.2% of 300,000 active | AID 540256; calls by dose curve; tested in HEK293 cells; also: potency is read from the fitted curve at half-maximal effect; % is scaled to controls: 0 for no effect and ±100 for the full control effect; nearly all actives have a fitted effect of over 50% in size
Shiga inhibitor – Shiga toxin inhibition; Vero cells, Shiga toxin protein synthesis inhibition reporter; inhibition, % at 38.7 µM; 9.2% of 290,000 active; in the data active = inhibition mostly above about 28%, no sharp cut-off; inactive = mostly below about 43%; also: 0% is about no effect
CHX counter – affects cycloheximide protein synthesis inhibition readout, counter-screen | max response, % | 12% of 300,000 active | AID 2314 | cell reporter, cycloheximide protein synthesis inhibition counterscreen; in the data active = max response mostly above about 13%, no sharp cut-off; inactive = mostly below about 14%; also: read at 38.3 µM for the half of the compounds with a filed dose; 0% is about no effect
* = called active by the depositor; i = inactive; ? = inconclusive; · = no result shown; [ ] = remark or other dose. Unless noted, calls follow the shape of the dose curve; as a rule, active = well fitted inhibition curve with a large enough effect; inconclusive = small, poorly fitted or top-dose-only effect, or another doubt; inactive = no such curve, though single readings can be large or run the other way.

SMILES | Pf growth 96h | Marburg entry inh | Pf growth 48h | LASV entry inh | Shiga inhibitor | CHX counter
COc1ccc(CCNC(=O)c2cnc3ccccn3c2=O)cc1 | ? | 7.8% | 12.1% | 1.2% | -12.8 | -2.4
Oc1ccccc1C=NCCCCCCN=Cc1ccccc1O | 0.0% | 19.1%[46.1 µM] | 0.0% | 2.8% | 24.8 | 9.0
Cc1cccc(N2CCN(C(=O)c3cc4cc(F)ccc4[nH]3)CC2)c1C | 13.1µM* | -3.0% | 1.65µM* | ? | 66.6 | 3.0
COc1ccc(F)cc1C(=O)C1CCCN(Cc2ccc(Sc3nncn3C)o2)C1 (stereo unspecified) | ? | · | -6.5% | · | 27.1 | -4.9
Cc1cccc(OCCC(=O)OCC(=O)N2CCc3ccccc32)c1 | 137.1% | ? | 7.1% | 12.9% | -9.9 | -2.5
O=C(COC(=O)c1ccccc1F)NC1CC1 | -12.9% | · | -14.3% | · | · | ·
CCCCn1nc(C(=O)NCc2ccccc2CN2CCCC2)c2ccccc2c1=O | 7.38µM* | · | 9.28µM* | · | · | ·
COc1cccc(NC(=O)CSc2nc(C)cs2)c1 | · | ? | 16.7% | 0.9% | 20.8 | 14.3
COCCn1c(COc2cccc(OC)c2)nnc1SCC(=O)NC1CCCCC1 | -21.1% | 8.6%[46.1 µM] | ? | 8.2% | 0.5 | -4.0
CCOc1ccc(N/C(C)=C/C(=O)c2ccc3c(c2)OCCO3)cc1 | ? | ? | 111.8% | ? | 60.3* | 55.6*
CC(=O)N1CCN(C(=O)CCNC(=O)c2ccc(Br)cc2)CC1 | · | 9.4%[46.1 µM] | · | -17.8% | · | ·
Clc1cccc(-c2nnc(-c3ccccc3)o2)c1 | -1.4% | ? | 121.3% | ? | 59.1* | 36.5*
O=C(Cc1ccc(Cl)cc1)Nc1ccc(N2CCN(C(=O)c3ccco3)CC2)c(Cl)c1 | -9.5% | ? | 11.7µM* | ? | 13.2 | 9.3
O=C(COC(=O)CNC(=O)c1cccc(F)c1)NCCC1=CCCCC1 | -21.3% | 7.1% | 2.5% | 15.8% | -9.7 | -4.8
O=C(/C=C/c1ccco1)Nc1ccc(-c2nc3ccccc3[nH]2)cc1 | 11.7µM* | ? | 4.15µM* | -12.0% | 35.7 | -2.6
COc1ccc(C(=O)/C(=C/O)N=Nc2ccc(F)cc2)cc1 | ? | ? | i | ? | 76.4* | 58.2*
Cn1c2ccccc2c(=O)c2cc(C#Cc3ccc(N)cc3)ccc21 | ? | · | 55.5% | · | 38.6* | 40.9*
CC[N+](C)(CC)CCC/C(=N/O)C(O)(c1ccccc1)c1ccccc1 | -22.7% | -16.6%[46.1 µM] | ? | 0.5% | -1.5 | -2.6
O=C(Nc1ccccc1N1CCCCC1)c1ncoc1-c1cccc(F)c1 | ? | · | ? | · | -6.9 | -3.1
COc1cc(/C=C/C(=O)OCC(=O)N2CCC(C)CC2)ccc1OCC#N | ? | · | -10.2% | · | · | ·
COC(=O)CCC(=O)c1oc2ccccc2c1N | ? | 7.1% | 84.6% | 17.6% | 89.1* | 42.3*
Cc1cc(C)n(-c2nncc(-c3ccccc3)n2)n1 | 0.0% | 3.4% | ? | 14.4% | 70.7 | 26.0*
COc1ccc(NC(=O)/C(Cl)=C(/Cl)S(=O)Cc2ccccc2Cl)cn1 (stereo unspecified) | 7.38µM* | ? | ? | ? | -10.3 | -10.3
Cc1ccc(C(=O)NCCc2ccccn2)cc1S(=O)(=O)N1CCOCC1 | ? | 12.9%[46.1 µM] | -14.9% | 4.8% | 8.3 | 8.8
CCOC(=O)Cn1ncc2c(=O)oc3ccccc3c21 | 57.2% | -11.8% | 11.9% | ? | -7.0 | 2.1
SMILES | Pf growth 96h | Marburg entry inh | Pf growth 48h | LASV entry inh | Shiga inhibitor | CHX counter
NNC(=O)C=C1CCN(c2ncc(C(F)(F)F)cc2Cl)CC1 | 21.0% | 19.7% | 31.9% | -2.0% | 6.6 | 18.3*
Cc1cc(/C=C(\C#N)C(=O)Nc2ccc(Cl)cc2)c(C)n1-c1ccc(N2CCOCC2)c([N+](=O)[O-])c1 | 7.38µM* | -19.0% | 11.7µM* | ? | -3.4 | -4.2
C=CCSc1nc2sc(-c3ccccc3)cc2c(=O)n1N | 40.2% | 10.7% | 23.6% | 4.8% | -47.3 | 0.8
O=C(C1=C(O)C(=O)N(CCN2CCOCC2)C1c1ccccn1)c1cccs1 (stereo unspecified) | · | -15.1% | 14.6% | 15.5% | 35.9* | 27.6*
CC(C)OCCCNC(=O)c1c(N)n(Cc2cccs2)c2nc3ccccc3nc12 | 11.7µM* | ? | 9.28µM* | ? | -2.7 | -2.6
CCOC(=O)N1CCC(N2Cc3cccc(C(=O)Nc4ccc(N(CC)CC)cc4C)c3C2=O)CC1 | 0.738µM* | 19.0%[46.1 µM] | ? | 25.5%[46.1 µM] | -21.3 | -3.5
CCCCN1C(=O)C(=O)N(CC(=O)N2CCN(c3ccccc3)CC2)C1=O | 8.4% | 7.2%[46.1 µM] | ? | 9.9% | · | ·
CC(=O)OC[C@@H]1O[C@H](CCO/N=C(\C)CCC(=O)OC[C@@H]2O[C@H](C#Cc3ccccc3)C=C[C@@H]2Oc2ccc(C)cc2)C=C[C@@H]1OC(C)=O | · | 21.3%[14.2 µM] | · | · | · | ·
COc1ccc(NC(=O)/C(C#N)=C/c2cccnc2)c(OC)c1 | 1.04µM* | -11.8%[46.1 µM] | -20.3% | 26.1%[46.1 µM] | -11.0 | -2.8
O=c1c2ccccc2nc(CNc2ccccc2)n1-c1ccccc1 | 7.38µM* | 10.3%[46.1 µM] | ? | -0.3%[46.1 µM] | 12.0 | 7.1
O=C(NCCN1CCN(c2ccccc2)CC1)Nc1ccc(Cl)cc1 | 35.5% | 20.3% | -17.7% | ? | 5.8 | 0.8
CCC(NC(=O)c1cc(COc2c(F)cccc2F)on1)c1ccncc1 (stereo unspecified) | -7.6% | -34.2% | 12.4% | 1.5% | -0.6 | 14.9
COc1cc2c(cc1Nc1nc(Nc3ccsc3C(N)=O)c3cc[nH]c3n1)N(C(=O)CN(C)C)CCC2 | · | · | · | 0.0705µM* | · | ·
COc1cccc(N=Nc2ccc3ccccc3c2O)c1 | -24.7% | · | -73.7% | · | 58.2* | 40.0*
CCOc1ccc(OCCCCn2ccnc2)cc1 | -4.7% | 16.4% | -12.8% | 6.6% | 8.3 | 25.7*
CC(=O)Cc1nsc(NC(=O)c2ccc(-c3cc(C(F)(F)F)ccc3Cl)o2)n1 | -27.7% | -5.5% | -2.5% | ? | -17.7 | -0.3
COc1ccc(OC)c(C2=Nn3c(nnc3-c3cccc(OC(C)C)c3)SC2)c1 | ? | ? | 8.28µM* | ? | -18.1 | 2.0
O=C(O)c1cccc(S(=O)(=O)N(Cc2ccccc2)c2ccccc2)c1 | -16.0% | 5.4%[46.1 µM] | 35.1% | 10.8% | 22.2 | -1.4
COc1ccc(NC(=O)CN2CCCC(C)C2)c([N+](=O)[O-])c1 (stereo unspecified) | 102.5% | ? | -12.6% | -27.3% | 31.8* | 17.3*
COc1ccc(Cn2c(CCC(=O)Nc3ccc(C)cc3)nc3cccnc32)cc1 | 10.4µM* | ? | · | 6.6%[46.1 µM] | -13.9 | -3.9
Clc1ccc(-c2nnc3sc(-c4ccccn4)nn23)cc1 | · | -5.1% | 25.8% | · | 17.7 | -2.4
CC1Cc2nc(SCC(=O)NCC3CCCO3)n(Cc3ccccc3)c(=O)c2S1 (stereo unspecified) | 32.9% | 13.6% | 14.7µM* | 4.9% | 9.3 | 13.0
CCCCCn1c(=O)c(C(=O)Nc2ccccc2C)c(O)c2ccccc21 | -24.0% | 24.0%[46.1 µM] | 65.0% | 26.7%[46.1 µM] | · | 34.3*
Cc1ccc(/C(O)=C2/C(=O)C(=O)N(CCN3CCOCC3)C2c2cccs2)cc1 (stereo unspecified) | -11.1% | ? | 0.7% | -0.5% | 19.8 | 10.6*
COC(=O)c1ccc(OCC(O)CNCC(c2ccc(OC)cc2)N(C)C)c(OC)c1 (stereo unspecified) | 17.4% | -19.1% | -8.8% | 2.1% | 52.3* | 18.0
